Screening data deposited in PubChem BioAssay by National Center for Advancing Translational Sciences (NCATS).
In the library only some 7.4% were active in any assay of this set; here they are far more common.
HEK cytotox: HEK 293 cell cytotoxicity; HEK 293 viability, ATP luminescence (CellTiter-Glo), 48-72 h; Potency, µM (series often up to 115 µM), actives largely listed as inhibitors; 94,000 tested, 6.6% active; AID 1345083; note: nearly all actives have a fitted effect of over 60% in size
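Pintool-delivered compounds were incubated with HEK 293 cells (250 cells/well) at 37 degree Celsius for 48 or 72 hr. ATP-dependent luminescence (CellTiter-Glo) then reported remaining viable cells.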
SNCA expr inhib: inhibitors of alpha-synuclein (SNCA) gene expression; HEK-293 SNCA-luciferase knock-in, luminescence, 24 h; 140,000 tested, 0.17% active; AID 1671194; Potency, µM (series often up to 57.2 µM), usual class: inhibitors; note: nearly all actives have a fitted effect of over 45% in size
3T3 cytotox: kills NIH 3T3 cells. NIH 3T3 viability, CellTiter-Glo ATP luminescence, 48-72 h. Potency, µM (top dose mostly 96.7 µM), usual class: inhibitors. 94,000 tested, 4.3% active; note: nearly all actives have a fitted effect of over 55% in size
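Cytotoxicity was measured by CellTiter-Glo ATP luminescence after 48 or 72 h compound exposure at 37 °C. Mouse NIH 3T3 fibroblasts were seeded at 400 cells/well and dosed by 23 nL pin transfer.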
NPR1 antag: blocks ANP-stimulated signaling of human Npr1 receptor; HEK293 hNpr1 GloSensor cGMP, ANP-stimulated luminescence; 76,000 tested, 1.6% active; Potency, µM (top dose mostly 46.3 µM), usual class: inhibitors; P16066; AID 1347048; calls by dose curve; note: nearly all actives have a fitted effect of over 60% in size
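HEK293 cells stably expressing human Npr1 and cGMP GloSensor pGS-40F, loaded 2 h with 2% GloSensor reagent, given compound 30 min at room temperature. Luminescence read before and 20 min after 0.1 nM hNppA.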
FLuc inh: Photinus pyralis luciferase inhibition | purified P. pyralis luciferase, luminescence, biochemical | AID 1347043 | 76,000 tested, 2.5% active | Potency, µM (doses to about 115 µM), usual class: inhibitors | P08659; note: nearly all actives have a fitted effect of over 65% in size
Target sequence (P08659 whole entry, looked up): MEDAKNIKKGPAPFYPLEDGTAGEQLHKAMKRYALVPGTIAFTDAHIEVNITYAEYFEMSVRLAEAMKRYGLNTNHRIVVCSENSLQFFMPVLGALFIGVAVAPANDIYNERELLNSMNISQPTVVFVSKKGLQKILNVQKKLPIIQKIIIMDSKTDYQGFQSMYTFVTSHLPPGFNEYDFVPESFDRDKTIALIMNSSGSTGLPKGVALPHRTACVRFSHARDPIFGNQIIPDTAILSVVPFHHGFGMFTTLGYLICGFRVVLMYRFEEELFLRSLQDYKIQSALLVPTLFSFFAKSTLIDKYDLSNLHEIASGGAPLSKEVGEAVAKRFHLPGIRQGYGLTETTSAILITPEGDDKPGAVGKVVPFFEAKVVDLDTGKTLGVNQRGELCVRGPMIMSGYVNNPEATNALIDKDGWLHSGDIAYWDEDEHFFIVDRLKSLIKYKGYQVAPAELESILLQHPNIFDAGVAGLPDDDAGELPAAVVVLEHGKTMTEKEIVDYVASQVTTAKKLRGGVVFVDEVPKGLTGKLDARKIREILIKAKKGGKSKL
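Purified 10nM P. pyralis luciferase with 10uM D-luciferin and 10uM ATP in 50mM Tris acetate pH 7.5, 10mM Mg acetate, 0.01% Tween-20, 0.05% BSA. qHTS titration; luminescence read by CCD imager.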
HEK293 viab: counter-screen for SNCA expression inhibitors: cell viability | HEK-293-SNCA-luc viability, GF-AFC fluorescence, 24 h | 150,000 tested, 0.12% active | Potency, µM (series often up to 57.1 µM), usual class: cytotoxic; note: nearly all actives have a fitted effect of over 30% in size
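Cytotoxicity counterscreen: after 24 h compound treatment of genome-edited SNCA-luciferase HEK-293 cells, live-cell protease substrate GF-AFC read by fluorescence after 30 min; activity scaled between DMSO (0%) and medium-only (-100%), curves Hill-fitted.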
Hits are given with their value; n = inactive; u = inconclusive; x = no result given; ! = not active in a repeat; [ ] = another dose, or the depositor's remark. Unless noted, calls come from the whole dose curve; as a rule, active = well fitted curve in the direction sought with a large enough effect; inconclusive = small, poorly fitted or top-dose-only effect, or another doubt; inactive = no such curve, though single readings can be large; an effect the other way counts as inactive or inconclusive.

SMILES | HEK cytotox | SNCA expr inhib | 3T3 cytotox | NPR1 antag | FLuc inh | HEK293 viab
Cc1ccc(-c2cn3cc(C(=O)NCc4ccccn4)nc3s2)cc1 | 79µM | n | u | x | x | n
CC(=O)N1CCC(NC[C@@H]2C=C(C)[C@H](Cc3nc4ccncc4[nH]3)C[C@H]2C(C)C)CC1 | n | n | n | n | n | n
O=C(O)Cn1ccc2cc(OCc3cccc(-c4ccc(F)c(Cl)c4)c3)cnc21 | u | n | n | n | n | n
COc1ccc(CCNC(=O)c2cc(-c3ccccc3F)nc3c2cnn3C)cc1 | 35µM | x | u | x | x | x
COc1cccc(C(=O)Nc2cc(C3CC3)nn2-c2ccccc2)c1 | u | n | u | x | x | n
O=C(C1CC1)N1CCc2nc(C3CC3)nc(-c3ccc(O)cc3)c2CC1 | n | n | n | x | x | n
O=C(Nc1cccc(C(F)(F)F)c1)c1nnn2c1CN(Cc1ccccc1F)C(=O)CC2 | u | n | u | n | n | n
Cc1ccccc1-c1cnc2[nH]cc(CC(=O)NCCN(C)C)c2c1 | 39.8µM | u | u | n | n | n
CCN1c2cc(C(=O)Nc3ccc(C)cc3)ccc2C(=O)N2CCCCCC21 (stereo unspecified) | 40µM | n | u | n | u | n[12.5 µM]
O=C1c2c(nc(COc3cccc(C(F)(F)F)c3)n2Cc2ccccc2)NCCN1CC1CC1 | 50µM | n | 35µM | n | n | n
COCC(=O)N1CCCN(CCc2ccccc2)c2ccccc21 | 35µM | n | n | n | n | n
COCCn1c(=O)c(C(=O)N2CCC(Cc3ccccc3)CC2)nc2cccnc21 | n | n | n | x | x | n
Cc1cc(C)c2c(N)c(C(=O)NCc3ccc(Cl)cc3)sc2n1 | x | x | x | x | x | n
CSc1ccc(-c2cccc(C(=O)NCCNC(=O)Nc3ccc(Cl)cc3)c2)cc1 | u | n | u | x | x | n[12.5 µM]
Cc1ccsc1-c1[nH]nc2ncc(-c3ccccc3F)nc12 | 71µM | n | u | n | n | n
O=C(C[C@@H]1CCNC[C@@H]1Cc1cc(-c2ccccc2)on1)N1CCc2ccccc2C1 | 40µM | n | 32µM | n | n | n
N#CC1CCN(C(=O)C2CCCCN2Cc2ccc(-c3ccsc3)cc2)CC1 (stereo unspecified) | u | n | u | x | x | n
COc1ccccc1C(=O)N1CCC(CCOc2ccc(C)cc2)C1 (stereo unspecified) | 40µM | n | u | u | n | n
CN(C)CCNC(=O)Cc1c[nH]c2ncc(-c3ccccc3)cc12 | 112µM | n | u | n | n | n
O=C(C1CCCN1C(=O)c1ccc(F)cc1)N1CCC(N2Cc3ccccc3C2=O)CC1 (stereo unspecified) | n | n | n | x | x | n
O=C(Cc1ccccc1)N1CCCN(c2ccc3nnc(C4CC4)n3n2)CC1 | n | x | n | x | x | x
c1cncc(-c2ccnc(NCCCN3CCCc4ccccc43)n2)c1 | u | n | 22µM | n | n | n
COc1ncccc1-c1cnc2n[nH]c(-c3ccc(F)cc3C)c2n1 | u | n | 32µM | n | n | n
CCCCc1cc(C[C@@H]2C[C@H](NC(=O)C(C)(C)C)C2(C)C)no1 | 71µM | n | u | n | u | n
CNC(=O)CCn1ncc2cc(OC3CCc4cccc(-c5ccncc5)c43)ccc21 (stereo unspecified) | 100µM | u | u | n | n | n
SMILES | HEK cytotox | SNCA expr inhib | 3T3 cytotox | NPR1 antag | FLuc inh | HEK293 viab
CCOC(=O)[C@H]1[C@@H](O)C(=O)N(C(C)C)C12CCN(C(=O)c1cc(C)oc1C)CC2 | n | x | u | x | x | x
Fc1ccc(CN2CCNc3cnc(OCc4cccnc4)cc3C2)cc1F | u | u | u | u | n | n
O=C(Cc1ccc(F)cc1)N1CCC(C(=O)N2CCC(c3nc4ncccc4[nH]3)CC2)CC1 | n | n | n | x | x | n
Cc1cccc(-c2nc3ccc(C(=O)N4CCOCC4)cc3o2)n1 | 32µM | n | 22µM | x | x | n
CCN1c2cc(C(=O)Nc3cc(F)cc(F)c3)ccc2C(=O)N2CCCCCC21 (stereo unspecified) | u | n | u | n | n | n[12.5 µM]
CN1c2cc(C(=O)N3CCN(c4ccc(F)cc4)CC3)ccc2C(=O)N2CCCCCC21 (stereo unspecified) | 44.7µM | n | u | n | n | n[12.5 µM]
Cc1noc(C)c1-c1cc2c(cc(C)n2CCN(C)C)c(-c2ccccc2O)n1 | 45µM | n | 32µM | n | n | u
CCNC(=O)[C@@H]1CCCN1C(=O)[C@H](CCCN=C(N)N)NC(=O)[C@H](CC(C)C)NC(=O)[C@@H](C)NC(=O)[C@H](Cc1ccc(O)cc1)NC(=O)[C@H](CO)NC(=O)[C@H](Cc1c[nH]c2ccccc12)NC(=O)[C@H](Cc1cnc[nH]1)NC(=O)[C@@H]1CCC(=O)N1 | x | x | x | x | x | n
Cc1noc(-c2cn(C3CCN(C(=O)c4ccc(F)c(Cl)c4)CC3)nn2)n1 | n | n | u | n | n | n
Cc1nc(CN2Cc3nc(-c4cccc(C(F)(F)F)c4)ccc3OCC2=O)cs1 | 100µM | u | 79µM | n | n | n
CCN1CCN(C(=O)c2cn3cc(-c4ccccc4)sc3n2)CC1 | n | n | u | x | x | n
CC[C@H](C)/C=C(C)/C=C/C1=CC2=C(Cl)C(=O)[C@](C)(O)[C@H](OC(C)=O)[C@H]2CO1 | x | x | x | x | x | n
COc1ccccc1CCC(=O)N1CCC(Cc2nc(-c3ccccc3)no2)CC1 | u | u | u | u | n | n
O=C1NCc2ccccc2CC12CCN(Cc1cccc(C(F)(F)F)c1)C2 (stereo unspecified) | 40µM | n | u | x | x | n
Cc1ccc(-c2ccc(C(=O)NCCCn3ccnc3C(C)C)cn2)cc1C | 39.8µM | n | u | n | u | n
O=C(NC1CC1)C1CCCN(c2nccc(Nc3ccccc3F)n2)C1 (stereo unspecified) | u | n | 89µM | x | x | n[12.5 µM]
Clc1ccccc1Cc1nc(-c2ccc(OC3CCNC3)cc2)no1 (stereo unspecified) | 18µM | n | 13µM | n | u | u
NC(=O)CSc1nc2ccc(NC(=O)COc3ccccc3)cc2s1 | x | n | x | x | x | n
O=C(C1CCCN1C(=O)c1ccccc1F)N1CCC(N2CCCC2=O)CC1 (stereo unspecified) | n | n | n | x | x | n
CN1CCN(C(=O)c2cc(-c3cccc(C(F)(F)F)c3)nc3c2cnn3C)CC1 | u | n | 32µM | x | x | n
CN1CC(=O)N(C2CCNC2)Cc2c1ncnc2N1CCC(N2CCCCC2)CC1 (stereo unspecified) | n | n | n | x | x | n
COc1ccc(F)cc1-c1cccc(C(=O)NCCNC(=O)Nc2ccccc2)c1 | 50µM | n | 35µM | x | x | n
O=C1CO[C@H]2CCN(Cc3ccccc3Cl)CC[C@@H]2N1CCc1cccnc1 | u | n | 100µM | n | n | n
O=C(Nc1ccccc1F)N1CCN(c2ccc3nnc(-c4ccccc4)n3n2)CC1 | n | x | u | x | x | x
